Laboratory results taken from PubChem BioAssay (NCI).
Compounds without any hit were thinned out: in the full panel of roughly 83,000, 20% have a hit.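 Step 1: grow cells in 96-well plates. Step 2: add test compound at a single concentration. Step 3: incubate 48 h. Step 4: record percent growth.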 Calls of active or inactive are those of the source. How the source made its calls: active means growth percent below 10; inactive means the rest.

Assays:
Assay in all cases: NCI-60 one-dose screen, 48 h (100 = growth as untreated, 0 = no growth, -100 = all killed)
Details in all cases: 10 µM unless noted
[1] = tested on: T-47D breast
[2] = tested on: BT-549 breast
[3] = tested on: MDA-MB-435 melanoma
[4] = tested on: SW-620 colon
[5] = tested on: MCF7 breast
[6] = tested on: HCT-116 colon
[7] = tested on: HCC-2998 colon
[8] = tested on: KM12 colon

Measured: growth

COc1ccc(-c2nnc(/N=C3/C(=O)Nc4ccc(Br)cc43)o2)cc1
inactive: [1] 104% | [2] 103% | [3] 94.7% | [4] 100% | [5] 78.8% | [6] 101% | [7] 115% | [8] 89.7%

CCN1CCN(Cc2ccc(C(=O)Nc3nc4ccc(Oc5ccnc(C(=O)NC)c5)cc4s3)cc2C(F)(F)F)CC1
inactive: [1] 18.7% | [2] 45.3% | [3] 46% | [5] 16.3% | [6] 18% | [7] 62.8% | [8] 48.4%
active: [4] -17.2%

Oc1ccc(CSc2nnc(-c3ccc(Oc4ccccc4)cc3)o2)c2cccnc12
active: [1] 7.85% | [4] 2.32% | [6] 1.74% | [8] 9.88%
inactive: [2] 49.8% | [3] 29.9% | [5] 16% | [7] 29.4%

COc1ccc(-c2nc3cc(Cl)c(Cl)cc3n2CC(=O)N=Nc2c(O)[nH]c3ccccc23)cc1
inactive: [1] 57.8% | [2] 78.3% | [3] 68.8% | [4] 62.4% | [5] 45.7% | [6] 22.6% | [7] 66% | [8] 68.2%

Cc1cc(F)cc(NS(=O)(=O)c2ccc(-c3cnc(C4CC4)o3)cc2)c1
active: [3] -20.9%
inactive: [1] 26.7% | [2] 48.8% | [4] 24.7% | [5] 21.4% | [6] 19.5% | [7] 24.9% | [8] 18.3%

O=C(/C=C/c1cn(-c2ccccc2)nc1-c1ccc(Cl)cc1)c1cc2ccccc2oc1=O
inactive: [1] 44.1% | [2] 92.5% | [3] 57.6% | [4] 74% | [5] 33.9% | [6] 25.4% | [7] 102% | [8] 80.3%

COc1cc(/C=N/n2cnc3oc(-c4ccccc4)cc3c2=N)cc(CN2CCOCC2)c1O
inactive: [1] 81.6% | [2] 109% | [3] 60.8% | [4] 86.1% | [5] 73.8% | [6] 29.8% | [7] 101% | [8] 41.1%

NS(=O)(=O)c1ccc(Nc2nc(N/N=C/c3ccc(C(F)(F)F)cc3)nc(Nc3ccccc3)n2)cc1
active: [6] 9.73%
inactive: [1] 31.3% | [2] 48.9% | [3] 19.9% | [4] 54.8% | [5] 10.3% | [7] 53.1% | [8] 21.7%
